Source: PubChem BioAssay (National Center for Advancing Translational Sciences (NCATS))
Pf growth 48h: inhibits P. falciparum growth in the first generation, 48 h | P. falciparum luciferase growth in erythrocytes, 48 h | Potency, µM (top dose mostly 28.7 µM), for the others: at the highest dose activity change, negative = inhibition, hits mostly inhibitors | actives 5.9% (n = 310,000) | AID 504832; also: % is scaled to controls: 0 for no effect and ±100 for the full control effect
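Firefly luciferase activity from engineered P. falciparum reports growth; inhibitors lower the luminescent signal. Cultures contained 2% hematocrit erythrocytes at 0.1% final parasitemia.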
Pf growth 96h: P. falciparum growth inhibition at 96 hours; P. falciparum luciferase reporter growth, 96 h; Potency, µM (doses to about 28.7 µM), inactives show at the highest dose activity change, negative = inhibition, actives largely listed as inhibitors; actives 6.9% (n = 320,000); also: % is scaled to controls: 0 for no effect and ±100 for the full control effect
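Cell-based qHTS: luciferase-tagged P. falciparum in erythrocytes (2% hematocrit, 0.05% parasitemia final) incubated with compounds for 96 hours, 37 C, 5% CO2; luciferase detection reagent then added and luminescence measured.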
Sm TGR block: blocks Schistosoma mansoni thioredoxin glutathione reductase. Q962Y6. Potency, µM (doses to about 114 µM), for the others: at the highest dose activity change, negative = inhibition, usual class: inhibitors. purified TGR, DTNB reduction, TNB absorbance 405 nm. AID 485364. actives 3% (n = 360,000); also: % is scaled to controls: 0 for no effect and ±100 for the full control effect; nearly all actives have a fitted effect of over 60% in size
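Kinetic colorimetric format: TGR-catalysed, NADPH-driven DTNB reduction monitored via TNB absorbance. Enzyme dispensed at 20 nM; compound exposure 15 min at room temperature before reaction start.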
SARS PLpro yeast: SARS-CoV PLP inhibition in yeast; S. cerevisiae expressing SARS-CoV PLpro, growth rescue; Potency, µM (series often up to 32.9 µM), inactives show at the top dose activity, positive = growth rescue, actives largely listed as activators; actives 0.19% (n = 330,000); AID 485353; calls by dose curve; also: 0% is about no effect; nearly all actives have a fitted effect of over 55% in size
AmpC detergent: blocks E. coli AmpC beta-lactamase in detergent assay; actives 0.041% (n = 370,000); P00811; AmpC hydrolysis of nitrocefin, absorbance 480 nm, 0.01% Triton; AID 485294; Potency, µM (highest dose often 114 µM), for the others: top-dose activity change, negative = inhibition, most hits filed as inhibitors;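 also: 0% = no-compound wells and -100% = no-enzyme wells; nearly all actives have a fitted effect of over 25% in size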
Target sequence (P00811 whole entry, looked up): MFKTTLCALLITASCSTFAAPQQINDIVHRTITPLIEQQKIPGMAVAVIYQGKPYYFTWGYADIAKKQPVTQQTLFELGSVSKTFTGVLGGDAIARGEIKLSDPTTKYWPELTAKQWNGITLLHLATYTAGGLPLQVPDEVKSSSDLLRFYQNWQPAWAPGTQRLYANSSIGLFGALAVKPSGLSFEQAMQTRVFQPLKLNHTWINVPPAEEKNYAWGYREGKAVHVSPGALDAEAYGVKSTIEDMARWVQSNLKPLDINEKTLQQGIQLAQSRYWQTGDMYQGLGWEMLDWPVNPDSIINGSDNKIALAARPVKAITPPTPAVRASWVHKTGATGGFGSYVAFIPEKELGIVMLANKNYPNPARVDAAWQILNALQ
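AmpC (5.3 nM in the dispensed reagent) in 20 mM phosphate pH 7.0 with 0.01% (detergent screen) or 0.0001% Triton X-100 was preincubated with compounds for 15 min at room temperature. Nitrocefin was then added from an 800 uM solution, and hydrolysis was followed at 480 nm.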
AmpC no deterg: blocks E. coli AmpC beta-lactamase in detergent-free assay. Potency, µM (titrated, usually from 57.1 µM), for inactives: at the top dose activity change, negative = inhibition, usual class: inhibitors. AID 485341. AmpC nitrocefin hydrolysis, absorbance 480 nm, 0.0001% Triton. actives 0.52% (n = 330,000);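 also: plate controls were no compound for no effect and no enzyme for full effect; nearly all actives have a fitted effect of over 20% in size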
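20 mM phosphate pH 7.0 + 0.01% (detergent screen) or 0.0001% Triton X-100; 5.3 nM AmpC reagent; cpd preinc 15 min RT; nitrocefin (800 uM stock) to start; A480 q20 s × 4 min; Activity was normalised to no-enzyme and no-compound control wells.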
* marks the source's active call; other numbers are inactive results; ? = inconclusive; · = no result given; [ ] = dose if it differs, or a comment. Only some compounds are listed: those with a hit (about 12% of all), similar ones and a draw of the others. Unless noted, calls follow the shape of the dose curve; as a rule, active = well fitted curve in the direction sought with a large enough effect; inconclusive = small, poorly fitted or top-dose-only effect, or another doubt; inactive = no such curve, though single readings can be large; an effect the other way counts as inactive or inconclusive. Potency is read from the fitted curve at half-maximal effect.

SMILES | Pf growth 48h | Pf growth 96h | Sm TGR block | SARS PLpro yeast | AmpC detergent | AmpC no deterg
CCN(C(=O)c1sc2nc3n(c(=O)c2c1C)CCCCC3)c1ccccc1F | · | · | ? | · | -1% | ·
O=C1c2oc3ccc(F)cc3c(=O)c2C(c2cccc(O)c2)N1CCCN1CCOCC1 (stereo not drawn) | 25% | 10µM* | -15% | 3% | -17% | -14%
Cn1c(=O)c2c(SCc3c(F)cccc3Cl)nc(CC(C)(C)C)nc2n(C)c1=O | 5% | 18% | 14% | 12% | -4% | 3.5µM*
Fc1ccc(/C=N/Nc2nnnn2-c2ccccc2)cc1 | 5% | 8.3µM* | · | 0% | 2% | -48%
CCOC(=O)[C@H]1[C@H]2COc3cc(OC)ccc3[C@@H]2N2C(=O)CN(Cc3ccco3)C(=O)[C@@]12C | ? | -2% | 18µM* | -2% | -9% | 57%
Cc1cnc(NC(=O)c2ccc3ncsc3c2)s1 | 111% | -66% | 9% | 1% | -1% | -16%
CCCCN(C(=O)Cn1ncc(Cl)c(Cl)c1=O)c1c(N)n(CC(C)C)c(=O)[nH]c1=O | 0% | -22% | 4.5µM* | 0% | 10% | 0%
Cc1ccc2nc(SCC(=O)Nc3ccccc3N3CCOCC3)c(C#N)cc2c1 | 7.4µM* | ? | -7% | 5% | -2% | -10%
COCCCNC(=O)C1CCC(CNS(=O)(=O)c2ccc(C)cc2)CC1 (stereo not drawn) | 10µM* | 77%[5.75 µM] | -4% | -5% | -12% | 5%
COc1cc(CCNC(=O)c2ccc3c(c2)c(C)c(C)n3Cc2cccc(C)c2)cc(OC)c1OC | · | · | -1% | · | 0% | ·
Cn1c(=O)c2c(-c3ccc(Cl)cc3)ccnc2n(C)c1=O | · | · | 41% | · | -3% | ·
O=C(CSc1ccccc1)NCC1(N2CCCCC2)CCCCC1 | -2% | ? | 4% | 2% | -20% | ?
COc1ccc(Cn2ccc3nc(C)c(C(=O)Nc4ccc(OC)cc4)cc3c2=O)cc1 | · | · | 1% | · | 11% | ·
CCOC(=O)C1CCN(CC(O)COCc2ccc3c(c2)OCO3)CC1 (stereo not drawn) | 11% | 0% | 5% | 4% | ? | -7%
CN(C)S(=O)(=O)c1ccc(C(=O)Nc2c(C(=O)Nc3ccc(F)cc3)oc3ccccc23)cc1 | · | · | -2% | · | -8% | ·
O=C(c1cc(N2CCOCC2)c(F)cc1[N+](=O)[O-])N1CCOCC1 | -12% | ? | -2% | 0% | -10% | -12%
Cc1ccc(Cn2c(CCNC(=O)c3cccc(C)c3)nc3ccccc32)cc1 | · | · | 2% | · | -1% | ·
CC(=O)Nc1ccc(Nc2nc3ccc(C)cc3n3nnnc23)cc1 | · | · | -3% | · | 12% | ·
COCCOc1cc(NC(=O)c2cccc(OC)c2)c(Cl)cc1Cl | 12µM* | ? | 3% | -1% | ? | 108%
COc1ccc(NC2=C(NCCO)C(=O)c3ccccc3C2=O)cc1 | 7.4µM* | ? | -3% | -12% | -4% | -10%
Clc1cccc(-c2ccc(CNCc3ccccn3)o2)c1 | 216% | ? | 13µM* | -2% | 6% | 10%
N#Cc1ccc(CN2CCN(C(=O)c3cn(Cc4ccccc4)nc3-c3cccnc3)CC2)cc1 | -24% | ? | -34% | 1% | 1% | 179%
CCC(=O)N(c1nnc(SCC(=O)Nc2ccccc2Cl)s1)C1CC1 | 1% | 9% | -20% | -2%[6.58 µM] | -2% | -18%
O=C(CSc1nnc(COc2ccccc2)n1-c1ccccc1)c1cccs1 | -20% | ? | -3% | -7% | 1% | -1%
COC(CNC(=O)c1ccc2c3c(onc13)-c1ccccc1C2=O)OC | 42% | 8% | 13µM* | -4% | -13% | 63%
SMILES | Pf growth 48h | Pf growth 96h | Sm TGR block | SARS PLpro yeast | AmpC detergent | AmpC no deterg
CC(=O)c1ccc(S(=O)(=O)NCCC(=O)NCCc2c[nH]c3ccccc23)cc1 | ? | -17% | ? | -4% | -6% | -46%
Cc1ccc(Cl)cc1NC(=O)C1CC1c1ccccc1 (stereo not drawn) | -7% | 10% | 6% | -3% | -7% | -37%
Cc1ccc(NC(=O)c2cc3ccccc3cc2O)cc1 | ? | ? | -3% | -4% | 1% | -42%
COC(=O)c1ccc(CSC(=N)N)o1 | ? | 47% | -1% | -1% | 4% | -18%
CCCCCCn1ccc(=N)cc1 | 3.3µM* | 0.47µM* | 2% | 6% | -3% | -3%
COc1ccc(OC)c(NC(=O)Cn2cnc3sc(C)c(S(=O)(=O)N4CCN(c5ccccc5OC)CC4)c3c2=O)c1 | · | · | 9% | · | 6% | ·
CCn1c(=O)c(CCC(=O)N2CCN(c3ccccn3)CC2)c(C)c2c(C)nn(-c3cccc(C)c3)c21 | 9.3µM* | ? | -1% | 3% | -2% | 15%
CCc1nc2ccccc2c(C(=O)OCC(=O)N(CCOC)c2c(N)n(Cc3ccccc3)c(=O)[nH]c2=O)c1C | 13µM* | ? | 3% | -7% | -13% | 171%
COc1ccc2c(c1)c(=O)c(S(=O)(=O)c1ccc(C)c(C)c1)cn2CC(=O)Nc1ccccc1 | · | · | 0% | · | 1% | ·
Cc1cccc(Nc2nc(N)c([N+](=O)[O-])c(N3CC(C)CC(C)C3)n2)c1 (stereo not drawn) | 13µM* | ? | 4% | 4% | 8% | -53%
COc1ccc(C(=S)NCS(=O)(=O)c2ccc(C)cc2)cc1 | 10% | 7% | 2.5µM* | -23% | ? | -55%
CCOC(=O)c1c(NC(N)=O)sc(C)c1C | -1% | · | -21% | -30% | 1% | -9%
COc1ccc(C(=O)c2nccc3cc(OC)c(OC)cc23)cc1OC | 1.2µM* | 0.74µM* | ? | -4% | -1% | -2%
O=C(NCCCN1CCOCC1)c1cc(-c2ccco2)nc2ccccc12 | · | · | · | 7% | · | -6%
Cc1ccc(OCC(=O)Nc2ccc(OCc3cc(=O)n4cccc(C)c4n3)cc2)cc1C | · | · | 0% | · | 13% | ·
CCc1cc2c(=O)n(Cc3ccco3)c(SCC(=O)N3CCCc4ccccc43)nc2s1 | 9.3µM* | 14% | 25µM* | -6% | -11% | -13%
